# A number with no mark means an inactive call.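 How the source made its calls: active = AUC reduced over 20% with Padj below 0.05 in at least 2 of 3 replicates; inactive = otherwise.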
# Key:
# Experiment in all cases: growth AUC relative to DMSO control (median of replicates) (fraction); higher = more growth (less inhibition), active = hit call of the paper
# Details in all cases: 20 µM; 24 h
# Akkermansia muciniphila = system: Akkermansia muciniphila
# Method in brief: (§1)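 Gut bacterial monocultures were grown anaerobically at 37 °C in mGAM, starting at OD600 0.05, with 20 µM compound (1% DMSO) in round-bottom 96-well plates under pierced gas-permeable seals. OD600 was read hourly for 24 h. Area under the growth curve (minimum OD set to 0) was normalised to the plate median of DMSO controls, or to row and column medians on the industrial chemical plate. The value is the median of three biological replicates grown on separate days.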
# Bacteroides caccae = system: Bacteroides caccae
# Method in brief: as §1
# Bacteroides clarus = system: Bacteroides clarus
# Method in brief: as §1
# Bacteroides dorei = system: Bacteroides dorei
# Method in brief: as §1
# Bacteroides stercoris = system: Bacteroides stercoris
# Method in brief: as §1
# [1] = system: Bacteroides thetaiotaomicron
# Method in brief: as §1
# Bacteroides uniformis = system: Bacteroides uniformis
# Method in brief: as §1
# [2] = system: Bifidobacterium longum subsp. longum
# Method in brief: as §1
# Clostridium difficile = system: Clostridium difficile
# Method in brief: as §1
# Collinsella aerofaciens = system: Collinsella aerofaciens
# Method in brief: as §1
Structure (SMILES),growth AUC (Akkermansia muciniphila),growth AUC (Bacteroides caccae),growth AUC (Bacteroides clarus),growth AUC (Bacteroides dorei),growth AUC (Bacteroides stercoris),growth AUC [1],growth AUC (Bacteroides uniformis),growth AUC [2],growth AUC (Clostridium difficile),growth AUC (Collinsella aerofaciens)
CCNS(=O)(=O)C(F)(F)C(F)(F)C(F)(F)C(F)(F)C(F)(F)C(F)(F)C(F)(F)C(F)(F)F,0.945,0.986,0.906,1.02,0.896,0.993,0.966,0.905,1.04,1.13
CCN(CC)C(=O)SCc1ccc(Cl)cc1,0.879,0.98,0.954,0.978,1.12,0.91,0.973,0.948,1.02,0.948
O=C(Nc1ccccc1)Nc1cnns1,0.941,0.868,0.921,0.918,1.04,0.941,1.01,1.03,0.936,0.969
CC1(C)[C@H](/C=C(\Cl)C(F)(F)F)[C@@H]1C(=O)O[C@@H](C#N)c1cccc(Oc2ccccc2)c1,1.14,0.983,0.994,0.972,0.971,0.997,0.984,0.963,0.988,0.932
Cc1c(N)cccc1N,0.946,0.969,1.04,1,1.18,0.992,1,1,1,1.04
O=C(O)c1cc(Cl)ccc1Cl,0.97,0.998,0.989,0.961,0.89,1,1.03,1.17,1.02,0.952
CCC(C)(C)c1ccc(O)cc1,0.91,1.01,0.981,1.03,0.859,1,1,1.08,1.06,1.01
CN(C)C(=S)[S-].CN(C)C(=S)[S-].[Zn+2],0.76,0.876,0.965,0.857,0.799 (active),0.694 (active),0.819,0.884,0.945,0.969
CC(Oc1ccc(Oc2ncc(C(F)(F)F)cc2Cl)cc1)C(=O)O (stereo not given),1.02,0.974,0.957,0.954,0.979,0.975,0.943,0.93,1.01,0.967
CC(C)[C@H](C(=O)O[C@H](C#N)c1cccc(Oc2ccccc2)c1)c1ccc(Cl)cc1,1.1,0.99,0.979,1.04,0.778,1.01,1.02,0.917,1,0.921
CC(C)(O)C(Cl)(Cl)Cl.CC(C)(O)C(Cl)(Cl)Cl.O,1.08,1.01,1,0.973,1.12,1.05,1.02,0.917,1.03,0.999
c1ccc2c(c1)cc1ccc3cccc4ccc2c1c34,1.01,0.957,0.94,0.956,0.978,1,0.957,1.09,0.983,1.03
Cc1cc(C(C#N)c2ccc(Cl)cc2)c(Cl)cc1NC(=O)c1cc(I)cc(I)c1O (stereo not given),0.866,0.184 (active),0.0125 (active),0.0106 (active),0.00703 (active),0.0104 (active),0.0176 (active),0.121 (active),0.00624 (active),0.0767 (active)
